From PubChem BioAssay
Rows were chosen to be rich in hits. Some 3.1% of all compounds tested hit in one or more screens of this group.
FGF22 binding – binders of recombinant human FGF22 by thermal shift; Q9HCT0; SYPRO orange fluorescence; percent of sucrose octasulfate shift, DMSO zero; activity (Tm shift, normalised), % at 9.99 µM; hit rate 1.5% among 340,000; AID 651658;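 active means mean Tm shift, scaled 0 neutral to 100 positive control, at about 1.3% or above, every replicate too, limit read from the data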
SIRT5 block – sirtuin-5 (human) deacylase inhibition | Q9NXA8 | Purified SirT5, succinyl-peptide AMC, trypsin-coupled fluorescence | inhibition, % at 15 µM | hit rate 1.1% among 330,000 | AID 652115; in the data active means inhibition above about 15%
CASP6 VEID inh – blocks human caspase-6 cleavage activity; purified caspase-6, Z-VEID-R110 cleavage fluorescence; inhibition, % at 12.5 µM; hit rate 0.53% among 350,000; AID 686996;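 active means mean inhibition across replicates at least about 35%, with every replicate also reaching that limit, limit read from the data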
Target sequence (P55212 24-179 limits assumed): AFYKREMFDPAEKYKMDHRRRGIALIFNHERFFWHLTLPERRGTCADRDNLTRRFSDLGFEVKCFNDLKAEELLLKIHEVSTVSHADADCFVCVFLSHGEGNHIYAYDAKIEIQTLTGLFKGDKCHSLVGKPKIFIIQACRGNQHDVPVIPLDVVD
Target sequence (P55212 194-293 limits assumed): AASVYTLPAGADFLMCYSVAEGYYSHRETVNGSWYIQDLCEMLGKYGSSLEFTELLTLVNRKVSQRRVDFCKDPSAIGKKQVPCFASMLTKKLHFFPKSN
ERAP1 inh – ERAP1 (human) enzyme inhibition; Q9NZ08; recombinant ERAP1, Leu-AMC fluorescence, 60 min; inhibition, % at 10.7 µM; hit rate 0.15% among 340,000;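 active means mean replicate inhibition of at least 30%, or all replicates individually reaching that 30% level; inactive means mean below 30% and not every replicate reaching it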
Each line names hits and unclear results; the compound was inactive in the other large screens.

COc1ccccc1-c1ccc2c(c1)O[C@H](CN(C)S(=O)(=O)c1ccccc1)[C@H](C)CN([C@H](C)CO)S2(=O)=O	none
COc1cccc2c1C(=O)c1c(O)c3c(c(O)c1C2=O)C[C@](O)(C(C)=O)C[C@H]3O[C@@H]1C[C@@H](N)[C@@H](O)[C@@H](C)O1	none
CCN(CC)c1nc2c(c(=O)[nH]c(=O)n2C)n1Cc1ccccc1	SIRT5 block 102
CC1CN(S(=O)(=O)c2ccc(Cl)c(C(F)(F)F)c2)CC(C)O1 (stereo not given)	SIRT5 block 15
Oc1ccc[n+](CCCCC[n+]2cccc(O)c2)c1	none (no result: ERAP1 inh)
Cn1ccnc1C(OC(=O)c1ccccc1)C(F)(F)F (stereo not given)	SIRT5 block 15
COc1ccc(-c2nc(CN3CCN(c4ncnc5ccccc45)CC3)c(C)o2)c(OC)c1	FGF22 binding 44
COc1ccc(C(Nc2ccccn2)c2c(NC(=O)c3ccco3)sc(C)c2C)cc1OC (stereo not given)	FGF22 binding 44
Cc1ccc(-c2cc(C(=O)Nc3c(C)n(C)n(-c4ccccc4)c3=O)c3ccccc3n2)cc1	FGF22 binding 43 (no result: SIRT5 block)
CCC(C)N1C(=O)N(C)C2NC(=O)NC21 (stereo not given)	SIRT5 block 25
O=C(O)c1c(Cl)cccc1Nc1ccccc1	none (no result: FGF22 binding, SIRT5 block)
COc1ccc(Nc2ncnc3sccc23)c(OC)c1	none
O=C(NC1CCS(=O)(=O)C1)c1cccc(S(=O)(=O)N2CCCC2)c1 (stereo not given)	FGF22 binding 43
Cc1ccc(NS(=O)(=O)c2ccc(Cl)c(N=Nc3c(O)[nH]c(=O)[nH]c3=O)c2)cc1Cl	none
O=C(Cc1ccccn1)NCC[C@@H]1CC[C@@H](NC(=O)CN2CCOCC2)[C@@H](CO)O1	none
COc1ccc(S(=O)(=O)Nc2ccc3c(c2)C(=O)N([C@H](C)CO)C[C@@H](C)[C@@H](CN(C)C(=O)NC2CCCCC2)OCCCC[C@@H](C)O3)cc1	none
O=C(c1ccc2c(c1)OCO2)N1CC(=O)N2[C@H](C1)[C@@H](c1ccc(C#CCC3CCCC3)cc1)[C@@H]2CO	SIRT5 block 17.8
O=C(CN1CCOCC1)N[C@@H]1CC[C@H](CCNC(=O)Nc2cc(F)ccc2F)O[C@@H]1CO	SIRT5 block 16.1
Cc1ccccc1OCC(=O)NNC=O	FGF22 binding 43
COCC#Cc1ccc2c(c1)O[C@H](CN(C)S(C)(=O)=O)[C@@H](C)CN([C@H](C)CO)S2(=O)=O	none
C[C@@H]1CN([C@@H](C)CO)S(=O)(=O)c2ccc(/C=C/c3ccccc3)cc2O[C@@H]1CN(C)C(=O)Nc1ccc(F)cc1	SIRT5 block 16.6
CCN(Cc1nc(-c2ccc(Cl)cc2)no1)CC1CCCO1 (stereo not given)	none
Cc1ccc(N=C2NC(=O)/C(=C/c3cn(C)c4ccccc34)S2)cc1C	SIRT5 block 26
CN(C)CCCOC(=O)c1ccc(Cl)cc1	none (no result: FGF22 binding)
C[C@H]1CN([C@@H](C)CO)C(=O)Cc2cc(NS(=O)(=O)c3ccc(F)cc3)ccc2O[C@@H]1CN(C)Cc1ccc(C(F)(F)F)cc1	SIRT5 block 20
CN(C)CC(=O)N1CCCCN2[C@H](C1)[C@@H](c1ccc(-c3cccc(C(=O)N(C)C)c3)cc1)[C@@H]2CO	none
Cc1ccccc1-c1cnc2c(c1)C(=O)N([C@@H](C)CO)C[C@@H](C)[C@@H](CN(C)C(=O)c1ccc(F)cc1)O2	none
COc1ccc(-c2nc(-c3cccc(C)c3)no2)cc1OC	SIRT5 block 17
COc1ccc2c(C#CCCO)c(-c3ccc(S(C)(=O)=O)cc3)sc2c1	FGF22 binding 45
CCOC(=O)C1(CCOC)CCN(Cc2ccncc2)CC1	FGF22 binding 43
CN1C(=O)c2cc(NC(=O)C3CC3)ccc2OC[C@H]2O[C@@H](CC(=O)NCCN3CCCC3)CC[C@H]21	none
C[C@H]1CN([C@@H](C)CO)C(=O)Cc2cc(NC(=O)Cc3ccccc3)ccc2O[C@H]1CN(C)Cc1ccc(Oc2ccccc2)cc1	SIRT5 block 17
O=C(Nc1scc(-c2ccccc2)c1C(=O)O)c1ccccc1Cl	FGF22 binding 37
CC1CCCN(C(=O)COc2ccc(NC(=O)c3cccs3)cc2)C1 (stereo not given)	FGF22 binding 44
